From PubChem BioAssay (NCATS) come the findings set out here.

Assay [1] is described as follows: Quantitative High-Throughput drug screen in 47 multiple myeloma cell lines against the NCATS MIPE library collection: XG1_PLB cell viability assay (AID 1919866). Also: nearly all actives have a fitted effect of over 35% in size. Conditions: CellTiter-Glo ATP, 48 h; series mostly up to 45.8 µM. The method, boiled down:
(§1)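 Readout: median RLU from CellTiter-Glo after 5 min at room temperature. Preceding step was 48 h drug treatment of 500 cells/well at 37 °C, 5% CO2, with DMSO-only and media-only control wells.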

Assay [2] in a line: Quantitative High-Throughput drug screen in 47 multiple myeloma cell lines against the NCATS MIPE library collection: VP6_DJ cell viability assay (AID 1919867). Also: nearly all actives have a fitted effect of over 40% in size. Conditions: ATP luminescence, 48 h; series mostly up to 45.8 µM. In outline:
as §1

Assay [3] can be described thus: Quantitative High-Throughput drug screen in 47 multiple myeloma cell lines against the NCATS MIPE library collection: PE2_PLB cell viability assay (AID 1919869). Also: nearly all actives have a fitted effect of over 35% in size. Conditions: PE2_PLB myeloma cells viability, ATP luminescence, 48 h; series mostly up to 45.8 µM. The method, boiled down: as §1
Assay [4] can be described thus: Quantitative High-Throughput drug screen in 47 multiple myeloma cell lines against the NCATS MIPE library collection: PCM6_Riken cell viability assay (AID 1919870). Also: nearly all actives have a fitted effect of over 30% in size. Conditions: CellTiter-Glo ATP, 48 h; series mostly up to 45.8 µM. In outline:
as §1

Assay [5] is described as follows: Quantitative High-Throughput drug screen in 47 multiple myeloma cell lines against the NCATS MIPE library collection: RPMI8226_ATCC cell viability assay (AID 1919871). Also: nearly all actives have a fitted effect of over 30% in size. Conditions: RPMI8226 myeloma viability, CellTiter-Glo ATP luminescence, 48 h; series mostly up to 45.8 µM. In outline: as §1
A short description of assay [6]: Quantitative High-Throughput drug screen in 47 multiple myeloma cell lines against the NCATS MIPE library collection: KMS28BM_JCRB cell viability assay (AID 1919874). Also: nearly all actives have a fitted effect of over 35% in size. As to conditions: CellTiter-Glo ATP, 48 h; series mostly up to 45.8 µM. The method, boiled down: as §1
Assay [7] in a line: Quantitative High-Throughput drug screen in 47 multiple myeloma cell lines against the NCATS MIPE library collection: KMS11_JCRBsus cell viability assay (AID 1919873). Also: nearly all actives have a fitted effect of over 50% in size. Conditions: KMS11 myeloma viability, CellTiter-Glo ATP luminescence, 48 h; series mostly up to 45.8 µM. The method, boiled down: as §1
A short description of assay [8]: Quantitative High-Throughput drug screen in 47 multiple myeloma cell lines against the NCATS MIPE library collection: OPM2_DSMZ cell viability assay (AID 1919872). Also: nearly all actives have a fitted effect of over 30% in size. As to conditions: OPM2 myeloma viability, CellTiter-Glo ATP luminescence, 48 h; series mostly up to 45.8 µM. In outline:
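CellTiter-Glo luminescence (ATP) after 48 h compound exposure, 37C/5% CO2; 500 cells/well; MIPE 4.0 approved/investigational drugs pinned in; DMSO = 100%, media only = 0% viability.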

A short description of assay [9]: Quantitative High-Throughput drug screen in 47 multiple myeloma cell lines against the NCATS MIPE library collection: UTMC2_PLB cell viability assay (AID 1919868). Also: nearly all actives have a fitted effect of over 55% in size. As to conditions: CellTiter-Glo ATP luminescence, 48 h; viability (% of DMSO control): at 45.8 µM (top of the series). The method, boiled down:
as §1

Assay [10] has as its target Cytochrome P450 3A4 (Homo sapiens) (UniProt P08684). Put plainly: qHTS for inhibitors of CYP3A4 against the NCATS DSHEA and TCM libraries (AID 1919971). Conditions: recombinant CYP3A4 enzyme activity, luminescence qHTS; series mostly up to 34.1 µM. From the text:
Assay Development and Screening Technology Laboratory (ADST)
National Center for Advancing Translational Sciences (NCATS), Rockville, MD
National Institute of Health (NIH), Bethesda, Maryland
Dietary Supplements and Natural Products have minor oversight of their safety and efficacy. We assembled a collection of Dietary Supplements and Natural Products (DSNP) as well as Traditional Chinese Medicinal (TCM) Plant extracts, which were screened against an in vitro panel of assays, including a liver cytochrome p450 enzyme panel, CAR/PXR signaling pathways, and P-gp transporter assays, to assess their activity. This pipeline facilitated the interrogation of Natural Product-Drug Interaction (NaPDI) through prominent metabolizing pathways. In addition, we compared the activity profiles of the DSNP/TCM substances with those of an approved drug collection. Many of the approved drugs have well-annotated mechanisms of action (MOA) while the MOAs for most of the DSNP and TCM samples remain unknown. […] Overall, we highlight four significant bioactivity profiles (measured by p-values) as examples of this prediction. […] To profile potential P-gp activity, a differential cell viability was measured against two cell lines: a parental KB-3-1 human cervical adenocarcinoma cell line and the drug-resistant subline KB-8-5-11 that overexpresses P-gp. […]
9; Read; Luminescence; ViewLux plate reader. […]

Records with an inconclusive call do not appear. Active and inactive are the calls of the source. Calls follow the shape of the dose curve; as a rule, active = well fitted curve in the direction sought with a large enough effect; inconclusive = small, poorly fitted or top-dose-only effect, or another doubt; inactive = no such curve, though single readings can be large; an effect the other way counts as inactive or inconclusive.
Potency is read from the fitted curve at half-maximal effect.

Cytochrome P450 3A4 (Homo sapiens), sequence (P08684 whole entry, looked up): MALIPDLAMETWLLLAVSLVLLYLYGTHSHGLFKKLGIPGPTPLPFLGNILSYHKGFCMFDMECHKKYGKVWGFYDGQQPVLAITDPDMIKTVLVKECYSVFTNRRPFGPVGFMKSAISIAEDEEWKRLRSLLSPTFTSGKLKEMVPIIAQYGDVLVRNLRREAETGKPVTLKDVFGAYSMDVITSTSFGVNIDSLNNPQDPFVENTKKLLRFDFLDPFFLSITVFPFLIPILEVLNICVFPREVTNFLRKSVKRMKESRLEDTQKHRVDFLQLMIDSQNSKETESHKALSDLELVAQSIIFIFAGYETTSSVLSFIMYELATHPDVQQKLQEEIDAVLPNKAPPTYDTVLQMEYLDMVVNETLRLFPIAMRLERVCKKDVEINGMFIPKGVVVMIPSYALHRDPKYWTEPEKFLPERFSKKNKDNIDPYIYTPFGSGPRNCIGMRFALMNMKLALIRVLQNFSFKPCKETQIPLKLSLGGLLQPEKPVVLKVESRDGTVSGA

For the compound `CC(C)N(CC[C@H](c1ccccc1)c1cc(CO)ccc1O)C(C)C`, the Potency entry in assay [1], in [2], in assay [3], in [4] and in assay [5] was “inactive” each time. In addition, the Potency in assay [6] is 1.05 µM (active).
In the case of `N#Cc1c(C2CCNCC2)cc(-c2c(O)cccc2OCC2CC2)nc1N`, the Potency is 4.18 µM (active) in assay [1]; 18.7 µM (active) in [2]; 18.7 µM (active) in [3]; 8.33 µM (active) in [4]; 20.9 µM (active) in [5]; 18.7 µM (active) in [7].
`CC(C)(C)[N+]([O-])=Cc1ccc(S(=O)(=O)O)cc1S(=O)(=O)O`: the Potency entry in assay [1], in assay [2], in assay [3], in assay [5], in assay [8] and in assay [7] was “inactive” each time.
Turning to `N#Cc1c(NC(=O)c2cccc3ccccc23)sc2c1CCCC2`, the Potency was 0.0833 µM (active) in assay [1]; 0.418 µM (active) in [9]; 0.526 µM (active) in [3]; 0.296 µM (active) in assay [4]; 2.64 µM (active) in [5]; 0.743 µM (active) in assay [8].
`CC(C)Oc1ccc(C(=O)N[C@H](CNC(=O)CN(C)C)Cc2ccc(-c3cn4cccc([C@H](C)O)c4n3)cc2)cc1Cl`: the Potency in [1] is 0.148 µM (active); in assay [2], 5.26 µM (active); in assay [4] it was 23.5 µM (active); in assay [8], 1.48 µM (active); in assay [7] it was 0.132 µM (active).
For the compound `CC(C)(N)c1ccc(-c2nc3ccccc3nc2-c2ccccc2)cc1`, the Potency in assay [1] is 7.43 µM (active); in assay [2] it was 7.43 µM (active); in [3], 10.5 µM (active); in [4], 10.5 µM (active); in assay [7], 18.7 µM (active); in [6] it was 26.4 µM (active).
Consider `CC(C=CC1=C(C)CCCC1(C)C)=CC=CC(C)=CC(=O)Nc1ccc(O)cc1`, for which the Potency in assay [1] is 15.2 µM (active); in [9] it was 15.2 µM (active); in assay [3], 12.1 µM (active); in assay [4], 13.6 µM (active); in assay [5], 24.1 µM (active); in [8], 17.1 µM (active). Moreover, the Potency in assay [7] is 19.1 µM (active); in assay [6], 17.1 µM (active).
As to `O=C(NCc1ccccc1)[C@H](Cc1ccccc1)NC(=O)[C@@H]1O[C@@H]1C(=O)NCCc1ccc(O)cc1`, the Potency in [1] was 14.8 µM (active); in assay [3] it was 23.5 µM (active). Also, the Potency entry in assay [2], in [8] and in assay [6] was “inactive” throughout.
On to `O=C1c2c(O)cccc2[C@@H]([C@@H]2O[C@H](CO)[C@@H](O)[C@H](O)[C@H]2O)c2cc(CO)cc(O)c21`, for which the Potency entry in assay [1], in assay [2], in [3], in assay [4], in [5] and in assay [7] was “inactive” each time. In assay [6], the Potency entry is “inactive”. Also, the Potency in assay [10] is 25.1 µM (active).
With `NC[C@H]1O[C@H](O[C@H]2[C@@H](O)[C@@H](O[C@H]3O[C@H](CO)[C@@H](O)[C@H](N)[C@@H]3O)[C@H](N)C[C@@H]2N)[C@H](N)C[C@H]1O`, the Potency entry in assay [1], in [2], in [3], in assay [4] and in assay [8] was “inactive” each time.
For the compound `CON=C(C(=O)N[C@@H]1C(=O)N2C(C(=O)O)=C(CSC(=O)c3ccco3)CS[C@H]12)c1csc(N)n1`, the Potency entry in [1], in [2], in [3], in assay [8] and in [6] was “inactive” each time.
For the compound `CN[C@H]1[C@@H](O)[C@@H]2O[C@@H]3O[C@H](C)CC(=O)[C@]3(O)O[C@@H]2[C@@H](NC)[C@H]1O`, the Potency in [1] is 0.0935 µM (active); in [9] it was 6.62 µM (active); in assay [3], 3.32 µM (active); in [4], 1.48 µM (active); in assay [5] it was 9.35 µM (active).
Turning to `C#C[C@]1(O)CC[C@@H]2[C@@H]3CCc4cc(O)ccc4[C@H]3CC[C@@]21C`, the Potency in [1] was 3.32 µM (active); in assay [2], 3.32 µM (active); in [3] it was 16.6 µM (active); in [4], 14.8 µM (active); in assay [7] it was 10.5 µM (active); in [6], 4.69 µM (active).
As for `CNC(=O)c1ccc(Nc2cc(Nc3ccccc3S(=O)(=O)C(C)C)c3cc[nH]c3n2)nc1`, the Potency was 0.296 µM (active) in [1]; 0.418 µM (active) in assay [9]; 1.18 µM (active) in assay [3]; 1.18 µM (active) in assay [4]; 18.7 µM (active) in assay [5]; 7.43 µM (active) in [8]. Besides, the Potency in [7] is 2.64 µM (active); in assay [6] it was 1.32 µM (active).
Consider `CCOC(=O)N1CCN([N+]([O-])=NOc2ccc([N+](=O)[O-])cc2[N+](=O)[O-])CC1`, for which the Potency in assay [1] was 0.418 µM (active); in [9] it was 0.526 µM (active); in assay [3], 1.48 µM (active); in [4] it was 0.743 µM (active); in assay [5], 13.2 µM (active); in assay [8], 1.05 µM (active). Besides, the Potency in assay [7] was 0.332 µM (active); in assay [6], 0.833 µM (active).
For `O=C(NC1CC1)c1cccc(-c2ccc3c(NC(=O)C4CC4)n[nH]c3c2)c1`, the Potency in assay [1] is 1.05 µM (active); in assay [2], 9.35 µM (active); in assay [8], 14.8 µM (active); in [7], 7.43 µM (active).
On to `OC[C@@H](O)[C@@H](O)[C@H](O)[C@@H](O)CO`, for which the Potency result in assay [1], in assay [2], in [3], in assay [4], in assay [5] and in assay [8] was “inactive” in each case. For the same compound, the Potency entry in assay [6] was “inactive”.
Turning to `COc1cc(OC)cc(-c2ccc3ncc4ccc(=O)n(-c5ccc(N6CCNCC6)c(C(F)(F)F)c5)c4c3c2)c1`, the Potency in assay [1] was 0.526 µM (active); in assay [9], 2.96 µM (active); in assay [3] it was 3.32 µM (active); in assay [4] it was 3.72 µM (active); in assay [5], 11.8 µM (active); in assay [8], 8.33 µM (active). Moreover, the Potency in assay [7] was 2.64 µM (active); in assay [6], 4.69 µM (active).
Take `CC(C)NC[C@@H](C(=O)N1CCN(c2ncnc3c2[C@H](C)C[C@H]3O)CC1)c1ccc(Cl)cc1`: the Potency was 1.87 µM (active) in assay [1]; 0.105 µM (active) in assay [9]; 1.32 µM (active) in [4]; 11.8 µM (active) in assay [5]; 4.69 µM (active) in [7]; 2.96 µM (active) in [6].
Take `CC(=O)OCC(=O)[C@@]1(O)CC[C@H]2[C@@H]3CCC4=CC(=O)CC[C@]4(C)[C@@H]3C(=O)C[C@@]21C`: the Potency entry in assay [1], in [3], in assay [4], in assay [5] and in [8] was “inactive” throughout.
In the case of `CC(Cc1ccc(O)c(O)c1)(NN)C(=O)O` (stereo not drawn), the Potency entry in [1], in assay [9], in assay [3] and in assay [6] was “inactive” throughout. Besides, the Potency in assay [7] is 26.4 µM (active).
